Assay outcomes deposited in PubChem BioAssay by several laboratories.
An excerpt weighted towards active compounds, which were near 3.6% of everything screened.
BoNT-A LC inh2 – BoNT A light chain protease inhibition | multiplex microsphere protease substrate cleavage, flow cytometry | inhibition, % at 10 µM | actives 0.17% (n = 360,000) | AID 588499
MazF activator – activators of E. coli MazEF toxin-antitoxin RNase. actives 0.32% (n = 350,000). FAM/BHQ RNA-DNA oligo cleavage fluorescence, 5 h. P0AE70. activation, % at 20 µM; in the data active = activation above about 50%
Target sequence (P0AE70 whole entry, looked up): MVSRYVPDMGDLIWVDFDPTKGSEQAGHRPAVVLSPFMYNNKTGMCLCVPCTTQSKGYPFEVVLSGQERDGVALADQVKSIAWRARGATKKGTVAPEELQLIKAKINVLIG
BoNT F protease – blocks Botulinum neurotoxin F light chain protease | Multiplex microsphere protease cleavage assay, flow cytometry | inhibition, % at 10 µM | actives 0.22% (n = 360,000) | AID 588497; in the data active = inhibition above about 35%, passing the limit was not always enough; inconclusive = no clear call, values can overlap the other calls
Bead autofluor – compound fluorescence in toxin protease inhibitor counterscreen; compound autofluorescence counterscreen, microsphere flow cytometry; hits give high values; fluorescence intensity (test concentration not listed); actives 3.1% (n = 360,000); AID 624483; in the data active = fluorescence intensity above about 16000; inconclusive = no clear call, values can overlap the other calls
Anthrax LF inh2 – blocks Bacillus anthracis lethal factor protease | P15917 | multiplex microsphere protease cleavage assay, LF | inhibition, % at 10 µM | actives 0.12% (n = 360,000) | AID 588501
Large screens that a line does not name were inactive. Cut-off read from the data, not from the text of the source, unless noted: active = inhibition above about 30%; inconclusive = no clear call, values can overlap the other calls; inactive = below that.

CCOc1ccccc1NC(=O)c1cc(Cl)ccc1NC(=O)c1ccco1	Bead autofluor 17027
Cn1ccc2c(/C=C/c3ccc(F)cc3)cc3c(c21)C1CCC3O1 (stereo not given)	none (no result: MazF activator)
CN(C)C(=O)c1ccc(NC(=O)c2cncc(Br)c2)cc1	Bead autofluor 21882
O=C(C1CC(=O)N(c2ccc(F)cc2)C1)N1CCN(c2ccc(F)cc2)CC1 (stereo not given)	none
COc1ccccc1C(=O)N/C(=C\c1cn(S(=O)(=O)N(C)C)c2ccccc12)C(=O)N1CCCCC1	none
CC(C)c1cc(C(=O)Nc2cccc(Cl)c2)no1	Bead autofluor 18450
COc1ccc(NS(=O)(=O)c2ccc(-n3nnc4ccccc43)c([N+](=O)[O-])c2)cc1	Bead autofluor 21241
O=C(CSc1nnc(NC(=O)c2ccco2)s1)Nc1ccccc1Br	none
Cc1cc(NC(=O)COC(=O)CSCc2ccc(Cl)c(Cl)c2)no1	BoNT-A LC inh2 inconclusive, Bead autofluor 22915
O=C(c1ccc(Cl)s1)N1CCCC1	Bead autofluor 24368
O=S(=O)(NCCc1ccncc1)c1ccc(F)cc1	none
CC(C)C(=O)Nc1ccc(NC(=S)NC(=O)c2cc3ccccc3o2)cc1	none
COc1ccc(Cc2nc3ccc(C(=O)NC(C)c4cnn(C)c4)cc3o2)cc1 (stereo not given)	none
C=CCN(CC=C)C(=S)Nc1ccccc1	Bead autofluor 22624
Nc1nnc(SCC(=O)N2CCN(c3cccc(Cl)c3)CC2)n1-c1ccccc1	Bead autofluor 23616
Cc1ccnc(N2CCC(C(=O)NNC(=O)COc3cccc4ccccc34)CC2)n1	none
Cc1c(OC(=O)c2ccc([N+](=O)[O-])cc2)c2c(c[n+]1C)COC(C)(C)OC2	none
Cc1ccc(/C(N)=N/OC(=O)/C=C/c2ccccc2)cc1	none
Cc1ccc(-c2cn(S(=O)(=O)c3ccc(C)cc3)nc2N)cc1	Bead autofluor 24762
COc1cccc(/C=N/NC(=O)CC(C)O)c1OC/C=C/c1ccccc1 (stereo not given)	none
CCOc1cc(C=NNC(=O)N(c2ccccc2)c2ccccc2)ccc1O	none (no result: MazF activator)
O=C(Nc1ccc2c(c1)CCC2)c1cnccn1	Bead autofluor 20322
CNC(=O)COC(=O)c1ccc(NS(=O)(=O)c2ccc3c(c2)OCCO3)cc1	BoNT F protease 42.6
Cc1c(C(=O)C(=O)NCCCn2ccnc2)c2ccccc2n1C	none
Cc1ccc(C(=O)Nc2ccccc2-c2ccccc2)o1	none
COC(=O)c1cc(C(=O)OC)n(Cc2ccc(Br)cc2)n1	BoNT-A LC inh2 inconclusive, Bead autofluor 21618
O=C(OCC(=O)N1CCc2ccccc21)c1ccncc1	none
COc1cccc(N2C(=O)CC(N3CCC(C(N)=O)(N4CCCCC4)CC3)C2=O)c1 (stereo not given)	Bead autofluor 26152
CCOc1ccc(/C=C/[N+](=O)[O-])c2ccccc12	BoNT-A LC inh2 47
CCOC(=O)C1CCN(c2c(NCCCN(CC)c3ccccc3)c(=O)c2=O)CC1	BoNT-A LC inh2 inconclusive, Bead autofluor 21430
CCC1(c2ccc(F)cc2)NC(=O)N(CC(=O)Nc2cccnc2Cl)C1=O (stereo not given)	none
Cc1ccc(CCN2CC(C(=O)N3CCN(c4ccc(F)cc4)CC3)CC2=O)cc1 (stereo not given)	Bead autofluor 20552
O=C(Nc1ccccc1N1CCCC1)c1cc2ccccc2o1	none
COc1ccc(N2CCN(C3CCCN(S(=O)(=O)c4ccc(C)cc4C)C3)CC2)cc1 (stereo not given)	none
COc1ccc(NC(=O)CSc2nc(O)c(Cc3ccccc3)c(=O)[nH]2)cc1	BoNT-A LC inh2 inconclusive, Bead autofluor 23050
CCOc1ccc(-c2cn[nH]c2N)cc1	Bead autofluor 23738
C=CCSc1ncccc1C(=O)O	Bead autofluor 23263
O=C(CCSc1nnc2scc(-c3ccccc3)n12)NCc1ccc2c(c1)OCO2	Bead autofluor 16498
CCCC(=O)N1CCN(C2=NS(=O)(=O)c3ccccc32)CC1	BoNT-A LC inh2 inconclusive, Bead autofluor 23423
O=C(Nc1cccc(Cl)c1)c1cnn2cccnc12	BoNT-A LC inh2 inconclusive, Bead autofluor 23465
Cc1ccc(NC(=O)CCn2c(=O)[nH]c3ccsc3c2=O)cc1	none (no result: BoNT-A LC inh2, BoNT F protease, Bead autofluor, Anthrax LF inh2)
CN(C(=O)CN1CCN(c2cnn(-c3ccccc3)c(=O)c2Cl)CC1)C1CCS(=O)(=O)C1 (stereo not given)	none
O=C1CCCC2=C1C(c1ccc(Cl)cc1)n1c(s/c(=C\c3ccc4ccncc4c3)c1=O)=N2 (stereo not given)	BoNT-A LC inh2 37
CC(=O)Nc1ccnc(-c2cccnc2)n1	none
Cc1cc(Cl)c(S(=O)(=O)Nc2ccc3c(c2)OCO3)cc1OCC(=O)NC1CCCCC1	Bead autofluor 25458
Cc1ccccc1NC(=O)Cc1nc(COC(=O)c2ccc(O)cc2O)cs1	none
COC(=O)C(O)(c1ccc(NC(=S)NC(=O)c2ccccc2)cc1)C(F)(F)F (stereo not given)	Bead autofluor 16903
COc1ccccc1NS(=O)(=O)c1cccc(NS(=O)(=O)c2cc(C(=O)O)ccc2Cl)c1	none
COc1ccc(/C=c2\sc3nc(-c4ccccc4OC)nn3c2=O)c(OC)c1	none
COc1ccccc1N=c1scc(-c2ccc3c(c2)NC(=O)CO3)n1CC1CCCO1 (stereo not given)	none
Cc1ccc(-c2[nH]nc3c2C(c2ccc(OC(=O)N4CCOCC4)cc2)C(C#N)=C(N)O3)cc1 (stereo not given)	BoNT-A LC inh2 inconclusive, Bead autofluor 16622
C=CCOc1cccc(C2C(C(=O)c3ccc(C)o3)=C(O)C(=O)N2c2nccs2)c1 (stereo not given)	MazF activator active
CCOC(=O)CN(C(=O)CSc1nnc2c(n1)[nH]c1ccc(OC)cc12)c1ccc(F)cc1	Bead autofluor 22990
CCOC(=O)CSc1nc2ccc(C)cc2cc1C#N	MazF activator 296.5
CCOc1ccc2oc(C(=O)N3CCN(c4ccccn4)CC3)c(C)c2c1	none
Cc1cc2cc(C=O)c(Cl)nc2cc1C	Bead autofluor 17857
O=C(CSc1nnc2scc(-c3ccccc3)n12)Nc1ccc2c(c1)OCCO2	BoNT-A LC inh2 inconclusive, Bead autofluor 16931
Cc1cccc(NC(=O)COc2ccc3oc4c(c3c2)CCCC4)n1	Bead autofluor 23564
CCc1nc(SCC(=O)NCCc2ccccc2)c2oc3ccccc3c2n1	none
CC1(C(=O)NCc2ccccc2Br)CCN1Cc1ccc(-c2ccccn2)cc1 (stereo not given)	none (no result: MazF activator)
Cc1noc(C)c1S(=O)(=O)Nc1ccc(C#N)cc1	none
Cc1cc(C(=O)COc2cccc(-n3cnnn3)c2)c(C)n1-c1ccccc1	Bead autofluor 16603
CC(C)(C)NC(=O)CN(C(=O)CS(=O)CC(=O)Nc1ccc(F)cc1)c1cccc(F)c1 (stereo not given)	none
Cc1ccc(S(=O)(=O)NNc2ccccc2)c(C)c1	none
CC[C@]12C(=O)N(C)C[C@H]([C@@H]3C(=O)N(C)C(=O)[C@@H]31)N2C(=O)c1ccc(Cl)cc1	none
CC(=O)NCCNC(=O)[C@H](Cc1ccccc1)NC(=O)c1cccs1	BoNT-A LC inh2 inconclusive, Bead autofluor 20647
N#Cc1c(Cl)nc(Cl)c2c1CCN(Cc1ccccc1)C2	none
